# Values joined by “and” are separate entries in the source; they are usually repeats but may differ in a detail not shown here. Equal entries are not always repeated. Compounds without any hit were thinned out: in the full panel of roughly 83,000, 20% have a hit.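 Percent growth is the endpoint: 0 to 100 indicates growth inhibition (40 means 60% inhibition), 0 means no net growth, and negative values indicate cell death.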 Values without a mark were called inactive. Active and inactive are the calls of the source. Rule for the calls: active = growth percent below 10; inactive = the rest.
# Columns and labels:
# Experiment in all cases: NCI-60 one-dose screen, 48 h (100 = growth as untreated, 0 = no growth, -100 = all killed)
# Conditions in all cases: 10 µM unless noted
# [1] = test system: T-47D breast
# [2] = test system: BT-549 breast
# [3] = test system: MDA-MB-435 melanoma
# [4] = test system: SW-620 colon
# [5] = test system: MCF7 breast
# [6] = test system: HCT-116 colon
# [7] = test system: HCC-2998 colon
# [8] = test system: KM12 colon
# [9] = test system: MDA-MB-468 breast
SMILES,growth [1],growth [2],growth [3],growth [4],growth [5],growth [6],growth [7],growth [8],growth [9]
COCOc1cc2c(=O)c(C)c(C(=O)N[C@@H](Cc3ccccc3)C(O)C(=O)NCc3ccccc3)oc2cc1OC (stereo partly drawn),40.7%,-35.5% (active),11.2%,31.1%,17.3%,-10.4% (active),57.3%,-32.6% (active),13.9%
COc1cc(C2CC(c3cc(OC)c(OC)c(OC)c3)=Nc3c(N)nc(N)nc3N2)ccc1Oc1nc(NCCO)nc(N2CCOCC2)n1 (stereo not drawn),90.3%,116%,100%,103%,87.4%,100%,115%,99.9%,81.2%
S=C(NCCc1ccccc1)Nc1ccc(OCc2nc3ccccc3[nH]2)cc1,103%,109%,105%,107%,95.3%,103%,114%,103%,99.5%
COc1ccc(C2CC(c3ccc(S(=O)(=O)NCCNc4nc(Nc5ccc(F)cc5)nc(N(C)C)n4)cc3)=Nc3c(N)nc(N)nc3N2)cc1 (stereo not drawn),66.2%,57.1%,83.3%,96%,47.6%,51.2%,90.6%,82.5%,8.63% (active)
COc1cc(/C=C/C(=O)c2ccccc2)ccc1Oc1nc(Nc2ccc(F)cc2)nc(N(C)C)n1,13%,-6.57% (active),24.9%,-0.837% (active),5.96% (active),-83.1% (active),59%,40.8%,21.5%
OCNc1ccc(-n2cnc3cc(-c4ccc(O)cc4)ccc32)cc1C(F)(F)F,23.8%,24%,7.66% (active),27.1%,10.1%,22.6%,43.4%,4.46% (active),27.7%
COc1ccc(/C=C/c2n(Cc3ccc4ccccc4c3)c3ccccc3[n+]2Cc2ccc3ccccc3c2)cc1,-70.1% (active),-93.1% (active),-91.1% (active),-96.2% (active),-71.3% (active),-95.3% (active),-84.3% (active),-84.5% (active),-83.9% (active)
Cn1cc(-c2cc3nc(-c4c[nH]c5ccc(Br)cc45)cc(N)n3n2)c2ccccc21,-60.8% (active),-63.6% (active),-88.6% (active),-63.5% (active),-87.2% (active),-90.6% (active),-82.4% (active),-83% (active),-70.3% (active)
CC1(C)CC[C@]2(C(=O)Nc3ccc(Br)cc3)CC[C@]3(C)C(=CCC4[C@@]5(C)C[C@@H](O)[C@H](O)[C@@](C)(CO)C5CC[C@]43C)C2C1 (stereo partly drawn),-9.58% (active),-35.4% (active),3.33% (active),18.8%,1.85% (active),-15.8% (active),-33.4% (active),-52.9% (active),-3.95% (active)
COc1cc2c3c(n(CCCN4CCC[C@@H]4CO)c(=O)c2cc1OC)-c1cc2c(cc1C3=O)OCO2,49.3%,34.9%,-86.8% (active),-77.8% (active),-84.9% (active),-59.1% (active),-99.4% (active),-98.2% (active),-92.4% (active)
COC(=O)/C=C/c1cccc2c1C(=O)NC(C)(c1cc3ccccc3oc1=O)N2 (stereo not drawn),51.4%,58.2%,78.2%,72.2%,82.2%,44.6%,74.4%,68.8%,64.7%
COc1ccc(C(=O)/C=C/c2ccc(OC)c(OCc3ccccc3)c2)cc1OC,15.7%,-15.5% (active),22.7%,9.63% (active),7.12% (active),10.7%,12.6%,8.98% (active),1.46% (active)
Cc1sc(C(NC(=O)OCCn2c([N+](=O)[O-])cnc2C)C(F)(F)Cl)nc1-c1ccc(OC(F)(F)F)cc1 (stereo not drawn),-66.1% (active),-92.2% (active),-43.7% (active),-67.1% (active),-85.1% (active),-80.3% (active),-96.6% (active),-61.9% (active),-93.4% (active)
Cc1cc2nc3c4ccccc4n(CC4=NCCN4)c3nc2cc1C,15.4%,4.52% (active),-86.6% (active),-40.2% (active),-90.5% (active),-92.8% (active),-46.6% (active),43%,-57.3% (active)
O=C(COc1ccc(NC(=O)Nc2ccc(Cl)c(Cl)c2)cc1)N=Nc1c(O)[nH]c2ccc([N+](=O)[O-])cc12,66%,50%,59.5%,15.9%,30.6%,11.3%,82.6%,42.2%,32.6%
O=C(c1ccccc1)C(c1c[nH]c2ccccc12)c1c[nH]c2ccccc12,58%,14%,36.8%,4.95% (active),16.4%,20.2%,83.8%,51.3%,57.8%
Cc1ccc(C(=O)NN2C(=O)/C(=C/C=C/c3ccc([N+](=O)[O-])o3)SC2=S)cc1,-61.1% (active),-90% (active),-66.3% (active),-69.1% (active),-49.2% (active),-77.7% (active),-90% (active),-83.2% (active),-85.7% (active)
O=c1oc2ccccc2cc1-c1csc(N=Nc2c(O)[nH]c3ccc(Cl)cc23)n1,93.6%,104%,106%,109%,81.4%,106%,103%,103%,106% and 94.5%
CCCSc1nc(NCCc2c[nH]c3ccccc23)c(C#N)c(-c2ccc(OC)cc2)n1,15.3%,83.2%,62.5%,42.5%,7.41% (active),20.8%,48%,37.1%,26.4%
C#CCOc1ccc(/C=N/Nc2nc(-c3ccc(F)cc3)cs2)cc1OC,35.4%,24.5%,56.2%,86.7%,35.3%,44.6%,92.9%,59.9%,51.3%
O=C1/C(=C/C2=Cc3ccccc3OC2)SC(=S)N1c1ccccc1F,95%,77.8%,108%,112%,78.4%,96.4%,109%,102%,99%
C#CCOc1cc(N(CC)CC)ccc1C(C(=O)NC(C)(C)C)N(C(=O)C1CCc2cc(F)ccc2O1)c1ccccc1F (stereo not drawn),30.2%,40.3%,35.9%,42.1%,16.6%,20.5%,73.2%,18.8%,25.5%
CN(C)CCn1c2ccccc2c2nc3ccc([N+](=O)[O-])cc3nc21,14.3%,12.5%,22.3%,12.2%,12.4%,,2.82% (active),1.62% (active),
C=C1CCC2C3(C)COC(c4ccc(F)cc4)OC3CCC2(C)C1C/C=C1/C(=O)OCC1O (stereo not drawn),-16.5% (active),-85.8% (active),-35.5% (active),-69.8% (active),-30.7% (active),-74.2% (active),-69.7% (active),-44.7% (active),-50.5% (active)
CN1CCN(/C(=N\c2sc(-c3ccccc3)nc2-c2ccccc2)c2ccccc2)CC1,76.2%,77.5%,79.7%,79.5%,75.1%,54.4%,77.5%,24.5%,71.6%
Cc1cccc(Nc2nc3ccccc3nc2/C=C/c2ccc(F)cc2)c1,78.9%,99.2%,96.8%,88.2%,60.9%,81%,94.2%,96.5%,90%
O=C(O)Cn1c(O)c(/C=C2/C=c3cc4c(cc3=NC2=O)OCCO4)sc1=S,104%,104%,102%,113%,86.3%,,109%,104%,
C=C1CC[C@@H]2[C@]3(C)COC(c4ccccc4)O[C@@H]3CC[C@@]2(C)[C@@H]1C/C=C1/C(=O)OCC1OC(C)=O (stereo partly drawn),-45.1% (active),-93.5% (active),-29.3% (active),-49.1% (active),-56.7% (active),-94.7% (active),-76.2% (active),-9.91% (active),-89.8% (active)
